# Data as given in PubChem BioAssay (NCATS).
# Several values for one entry are separate records, joined by “and”; a condition that tells them apart may be missing. Identical values can stand only once. Values without a mark were called inactive. Inconclusive results are not listed. Activity calls are given as the source filed them. Unless noted, calls come from the whole dose curve; as a rule, active = well fitted curve in the direction sought with a large enough effect; inconclusive = small, poorly fitted or top-dose-only effect, or another doubt; inactive = no such curve, though single readings can be large; an effect the other way counts as inactive or inconclusive.
# Key:
# [1] = AP1 Signaling Pathway (AID 357; active = well fitted curve in either direction with a large enough effect, not every such curve was filed as active;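 note: ME-180 reporter cells stimulated with EGF at its EC50 level; % is set by controls: 0 for no effect and ±100 for the full control effect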); details: ME-180 (cervical carcinoma) AP-1-bla reporter, EGF-induced, beta-lactamase ratio, 5 h; at 17.2 µM (top of the series) unless noted
# Summary of the method: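 In this screen, ME-180 cells in Opti-MEM with 0.5% dialyzed FBS received EC50 EGF and compound titrations for 5 h. AP-1 reporter beta-lactamase was detected via CCF4 ratio, giving AC50 for positive and negative modulators.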
# [2] = NFAT Signaling Pathway (AID 444; active = well fitted curve in either direction with a large enough effect, not every such curve was filed as active;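 note: carbachol stimulus at about its EC50 of 1 µM final; % is set by controls: 0 for no effect and ±100 for the full control effect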); details: Jurkat NFAT-bla M1, carbachol, beta-lactamase ratio, 5 h; at 17.2 µM (top of the series)
# Summary of the method: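 Jurkat cells with NFAT-driven β-lactamase reporter and co-expressed M1 receptor, stimulated with carbachol (final 1 uM, ~EC50), compound titration, 5 h at 37 °C. CCF4 loaded 1 h at RT; 460/530 nm ratio gave %activity and AC50.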
# [3] = Stat Signaling Pathway (AID 446; active = well fitted curve in either direction with a large enough effect, not every such curve was filed as active;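 note: ME-180 cervical cancer cells given 40 pM IL-6 alongside compound; SIE-controlled beta-lactamase reporter measured as 460/530 nm FRET emission ratio; % is set by controls: 0 for no effect and ±100 for the full control effect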)
# Summary of the method: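 FRET read-out (405 nm excitation, 460/530 nm emission) of a beta-lactamase reporter under a STAT-inducible element in ME-180 cervical carcinoma cells. Cells with compound receive 40 pM IL-6 for 5 h. Values are normalised to AC90 stimulation and AC90 JAK-inhibitor controls.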
# [4] = target: Glucocorticoid receptor (Homo sapiens) (UniProt P04150); test: GR-GFP Redistribution (AID 450;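 active = compounds whose dose series gives a full or clear partial fitted curve of increased nuclear translocation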; note: potency is the fitted concentration of half-maximal effect); details: U2OS GR-GFP nuclear translocation, laser cytometry, 2 h
# [5] = target: Cytochrome P450 1A2 (Homo sapiens) (UniProt P05177); test: p450-cyp1a2 (AID 410; calls by dose curve; note: potency is the fitted concentration of half-maximal effect;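 for activity change, negative = inhibition: -100% = full effect of reference inhibitor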)
# Summary of the method: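 20nM CYP1A2, 100uM Luciferin-ME (=Km), 100mM KPO4; cpd 10 min RT; +NADPH regen, 60 min RT; stop/detect 20 min; luminescence. Normalized to furafylline 57 uM = full inhibition.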
# [6] = target: Glucocorticoid receptor (Homo sapiens) (UniProt P04150); test: GR-EFC Redistribution (AID 451; calls by dose curve; note: potency is the fitted concentration of half-maximal effect); details: CHO-K1 GR-EFC translocation, beta-gal luminescence, 2 h
# Summary of the method: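 CHO-K1 cells expressing nuclear EA and GR-ED fragments of b-gal; compounds titrated up to 46 uM final, 2 h at 37 C. GR nuclear translocation read as complemented b-gal luminescence after 1 h RT detection.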
# [7] = target: Mitogen-activated protein kinase 10 (Mus musculus) (UniProt Q61831); test: JNK3 AlphaScreen Assay (AID 530; active = well fitted curve in either direction with a large enough effect, not every such curve was filed as active;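 note: kinase came from lysate of stimulated human HepG2 cells; signal reports phosphorylation of biotinylated GST-cJun 1-79 at Ser73 with 10 µM ATP; % is set by controls: 0 for no effect and ±100 for the full control effect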)
# Summary of the method: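 HepG2 lysate (IL-1b/TNFa pre-activated) + biotin-GST-cJun 1-79 + anti-pSer73 cJun; cpd titration, 15 min RT; ATP 10 uM start; Tris pH 7.6, MgCl2, DTT, vanadate; beads in EDTA buffer; AlphaScreen.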
# [8] = Cell Viability - BJ (AID 421; calls by dose curve;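 note: potency is the fitted concentration of half-maximal effect; cells exposed to compound for 40 hours at 37 °C before readout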); details: BJ fibroblast viability, qHTS
# Summary of the method: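 Cytotoxicity as drop in intracellular ATP (CellTiter-Glo, 20 min RT) after 40 hr compound exposure of BJ fibroblasts at 37 °C. Titrations scaled between DMSO and 100 uM tamoxifen, Hill-fitted for AC50.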
# [9] = Cell Viability - Jurkat (AID 426;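 active = dose-dependent loss of cell ATP signal giving a full or clear fitted curve, ranked by lower potency value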;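 note: potency is the fitted concentration of half-maximal effect; cells exposed to compound for 40 hours at 37 °C before ATP read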); details: qHTS
# Summary of the method: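 Luminescent ATP read-out (CellTiter-Glo, 20 min at room temperature) after 40 hr compound exposure at 37 °C of Jurkat E6-1 cells, 5000/well. Decreased ATP taken as cytotoxicity; AC50 from standard Hill equation.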
# [10] = Cell Viability - Hek293 (AID 427;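 active = compounds whose dose-response curve shows a full or clear partial loss of cell viability, called from curve shape rather than a numeric limit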;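 note: potency is the fitted concentration of half-maximal effect; cells exposed to compound for 40 hours at 37 °C before reading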); details: qHTS
# Summary of the method: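 Luminescent ATP content (CellTiter-Glo, 20 min at room temperature) was measured after a 40 hr, 37 °C compound exposure of HEK293 cells. AC50 values came from Hill-equation fits of qHTS concentration-response data normalized to DMSO and 100 uM tamoxifen.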
# [11] = Cell Viability - HepG2 (AID 433; calls by dose curve;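 note: potency is the fitted concentration of half-maximal effect; potency for ATP loss meaning cytotoxicity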); details: qHTS
# Summary of the method: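 Read-out is luciferase-based quantitation of cellular ATP as a measure of viable HepG2 cells after 40 h treatment at 37 °C. Signal decrease is scaled between DMSO-only and 100 uM tamoxifen controls, with AC50 fitted by the Hill equation.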
# [12] = Cell Viability - SK-N-SH (AID 435; calls by dose curve; note: potency is the fitted concentration of half-maximal effect); details: SK-N-SH neuroblastoma cell viability qHTS
# Summary of the method: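 Luminescent ATP signal served as the viability read-out after 40 hours of compound treatment of human neuroblastoma SK-N-SH cells. Concentration-response data, scaled between DMSO and 100 uM tamoxifen, gave AC50 values by standard Hill modeling.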
# [13] = Cell Viability - N2a (AID 540); details: N2a mouse neuroblastoma cell viability; activity change, negative = cytotoxicity: at 92.2 µM (top of the series); note: nearly all actives have a fitted effect of over 45% in size; note: potency is the fitted concentration of half-maximal effect;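 for activity change, negative = cytotoxicity: plate controls were DMSO alone for no effect and tamoxifen control for full effect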
# Summary of the method: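 N2a mouse neuroblastoma, 1500 cells/well, 5 hr settle; compound 40 hr, 37 °C; CellTiter-Glo 20 min RT; luminescence; Hill-fit AC50.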
# [14] = Cell Viability - NIH 3T3 (AID 541); details: NIH 3T3 cell viability, qHTS; activity change, negative = cytotoxicity: at 92.2 µM (top of the series); note: nearly all actives have a fitted effect of over 25% in size; note: potency is the fitted concentration of half-maximal effect;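 for activity change, negative = cytotoxicity: plate controls were DMSO alone for no effect and tamoxifen positive control for full effect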
# Summary of the method: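 qHTS format; 40 hr compound exposure, 37 °C; CellTiter-Glo luminescence (cellular ATP) read-out after 20 min at RT. Decrease in ATP = cytotoxicity; AC50 from standard Hill fit.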
# [15] = Cell Viability - H-4-II-E (AID 543); note: nearly all actives have a fitted effect of over 35% in size; note: potency is the fitted concentration of half-maximal effect
# Summary of the method: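 qHTS, rat hepatoma H-4-II-E, 1500 cells/well; 40 hr compound exposure, 37 °C; CellTiter-Glo ATP luminescence after 20 min RT; AC50 by standard Hill fit.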
# [16] = Cell Viability - SH-SY5Y (AID 544); details: SH-SY5Y neuroblastoma cell viability; viability change, negative = cytotoxic: at 92.2 µM (top of the series); note: nearly all actives have a fitted effect of over 55% in size; note: potency is the fitted concentration of half-maximal effect;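 for viability change, negative = cytotoxic: 0% = DMSO alone and -100% = 100 µM tamoxifen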
# Summary of the method: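 SH-SY5Y, 1500 cells/well, 5 hr pre-incubation 37 °C; cpd 40 hr 37 °C; CellTiter-Glo 20 min RT; luminescence (ATP) read. qHTS concentration-response, Hill fit → AC50. Tamoxifen, doxorubicin as positive controls.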
# [17] = Cell Viability - Renal Proximal Tubule (AID 545); details: renal proximal tubule cells viability, primary cells of rat origin; activity change, negative = cytotoxicity: at 91.7 µM (top of the series); note: nearly all actives have a fitted effect of over 40% in size; note: potency is the fitted concentration of half-maximal effect;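 for activity change, negative = cytotoxicity: 0% = DMSO only and -100% = 100 µM tamoxifen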
# Summary of the method: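 Luminescent ATP signal (CellTiter-Glo) served as the viability read-out after 40 hr compound exposure of freshly isolated rat proximal tubule cells at 37 °C. Concentration-dependent ATP loss was fitted with the Hill equation to give AC50.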
# [18] = Cell Viability - Mesenchymal (AID 546); details: mesenchymal cells viability, qHTS; activity change, negative = cytotoxicity: at 91.7 µM (top of the series);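 note: cells exposed to compound for 40 hours before reading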; note: potency is the fitted concentration of half-maximal effect;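 for activity change, negative = cytotoxicity: 0% = DMSO only and -100% = 100 µM tamoxifen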
# Summary of the method: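 Human renal mesenchymal cells (glomerulus-derived), 1000 cells/well, 5 hr 37 °C pre-incubation; compound 40 hr, 37 °C; CellTiter-Glo, 20 min RT; luminescence; AC50 via Hill equation.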
# [19] = Cell Viability - HUV-EC-C (AID 542); note: nearly all actives have a fitted effect of over 35% in size; note: potency is the fitted concentration of half-maximal effect
# Summary of the method: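 Luminescent ATP read-out (CellTiter-Glo, 20 min room temperature) after 40 hr compound treatment of HUV-EC-C cells at 37 °C. Concentration-response data fitted with the standard Hill equation to give AC50; tamoxifen and doxorubicin served as positive controls.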
# Chain of Cytochrome P450 1A2 (Homo sapiens) (P05177 whole entry, looked up): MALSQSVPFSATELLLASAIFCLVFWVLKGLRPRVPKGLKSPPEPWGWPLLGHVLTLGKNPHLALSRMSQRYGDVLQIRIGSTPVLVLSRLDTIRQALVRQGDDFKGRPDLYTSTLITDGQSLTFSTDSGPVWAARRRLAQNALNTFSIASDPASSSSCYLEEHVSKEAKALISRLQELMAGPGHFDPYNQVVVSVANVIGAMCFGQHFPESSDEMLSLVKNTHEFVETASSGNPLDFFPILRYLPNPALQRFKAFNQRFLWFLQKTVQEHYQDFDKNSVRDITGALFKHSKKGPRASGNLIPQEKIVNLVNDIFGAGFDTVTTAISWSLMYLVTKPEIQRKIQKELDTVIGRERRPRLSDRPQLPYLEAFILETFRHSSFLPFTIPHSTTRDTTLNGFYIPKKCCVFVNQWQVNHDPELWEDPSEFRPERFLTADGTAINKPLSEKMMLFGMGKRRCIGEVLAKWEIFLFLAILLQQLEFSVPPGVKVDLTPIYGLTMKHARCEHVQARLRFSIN
# Chain of Glucocorticoid receptor (Homo sapiens) (P04150 whole entry, looked up, the tested form may be a part): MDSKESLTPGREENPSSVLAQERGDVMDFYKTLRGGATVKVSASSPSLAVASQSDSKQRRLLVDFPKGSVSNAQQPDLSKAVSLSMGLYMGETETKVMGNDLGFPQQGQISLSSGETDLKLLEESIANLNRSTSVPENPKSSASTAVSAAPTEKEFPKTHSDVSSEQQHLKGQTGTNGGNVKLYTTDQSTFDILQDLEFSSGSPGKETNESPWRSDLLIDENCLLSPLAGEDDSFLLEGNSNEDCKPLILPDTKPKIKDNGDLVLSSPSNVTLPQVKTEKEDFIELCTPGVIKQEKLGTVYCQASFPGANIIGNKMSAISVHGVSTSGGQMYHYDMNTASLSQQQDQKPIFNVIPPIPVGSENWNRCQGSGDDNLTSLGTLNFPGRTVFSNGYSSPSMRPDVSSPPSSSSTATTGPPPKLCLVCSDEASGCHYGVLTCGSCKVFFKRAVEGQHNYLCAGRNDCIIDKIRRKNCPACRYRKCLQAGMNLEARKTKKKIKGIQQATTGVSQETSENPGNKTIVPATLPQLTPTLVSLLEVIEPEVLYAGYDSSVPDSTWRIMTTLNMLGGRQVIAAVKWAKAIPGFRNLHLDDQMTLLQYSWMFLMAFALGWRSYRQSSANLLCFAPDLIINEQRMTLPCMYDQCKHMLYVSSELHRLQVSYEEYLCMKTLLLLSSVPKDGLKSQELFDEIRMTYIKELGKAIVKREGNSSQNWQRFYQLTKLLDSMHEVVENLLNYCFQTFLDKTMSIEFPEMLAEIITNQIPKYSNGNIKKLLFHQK
smiles,measurement,setting,value
CC(=O)Nc1c(I)c(NC(C)=O)c(I)c(C(=O)O)c1I,"activity change, negative = inhibition",[1],-1.8%
same,"activity change, negative = inhibition",[2],-7.63%
same,outcome,[3],inactive
same,Potency,[4],> 20.6 µM
C[C@]12CCC(=O)C=C1CC[C@@H]1[C@@H]2[C@@H](O)C[C@@]2(C)[C@H]1CC[C@]2(O)C(=O)COC(=O)CCC(=O)O,"activity change, negative = inhibition",[1],-1.32% and 11.9%
same,"activity change, negative = inhibition",[2],10.9%
same,outcome,[3],inactive
same,Potency,[4],44.2 nM (active) and 599 nM (active)
CCN(CC)CCOc1ccc(/C(=C(\Cl)c2ccccc2)c2ccccc2)cc1,"activity change, negative = inhibition",[1],9.05%
same,Potency,[5],12.6 µM (active)
same,"activity change, negative = inhibition",[2],-12.4%
same,outcome,[3],inactive
same,Potency,[4],> 20.6 µM
same,Potency,[6],> 20.6 µM
same,outcome,[7],inactive
CC(=O)[C@@]1(O)CC[C@H]2[C@@H]3C[C@H](C)C4=CC(=O)CC[C@]4(C)[C@H]3CC[C@@]21C,"activity change, negative = inhibition",[1],16%
same,"activity change, negative = inhibition",[2],19.2%
same,outcome,[3],inactive
same,Potency,[4],0.00082 µM (active)
OCCOCCN1CCN(C(c2ccccc2)c2ccc(Cl)cc2)CC1 (stereo not drawn),"activity change, negative = inhibition",[1],3.37%
same,outcome,[3],inactive
OC(CCCN1CCCCC1)(c1ccccc1)c1ccccc1,"activity change, negative = inhibition",[1],26.6%
same,Potency,[5],inactive
same,outcome,[3],inactive
same,outcome,[7],inactive
CN1CCCN(C(c2ccccc2)c2ccc(Cl)cc2)CC1 (stereo not drawn),"activity change, negative = inhibition",[1],14.9%
same,"activity change, negative = inhibition",[2],-95.8% (active)
same,outcome,[3],inactive
same,Potency,[4],6.11 µM (active)
CCCCCCCCCCCCCCCC[n+]1ccccc1,Potency,[8],55.8 µM (active)
same,Potency,[9],19.2 µM (active)
same,Potency,[10],54.4 µM (active)
same,Potency,[11],32.8 µM (active)
same,Potency,[12],28.7 µM (active)
same,outcome,[7],inactive
same,Potency,[13],0.398 µM (active)
same,Potency,[14],25.1 µM (active)
same,Potency,[15],3.98 µM (active)
same,Potency,[16],25.1 µM (active)
same,Potency,[17],31.6 µM (active)
same,Potency,[18],31.6 µM (active)
C[C@@H](C1=C(CCN(C)C)Cc2ccccc21)c1ccccn1,Potency,[5],20 µM (active)
same,outcome,[7],inactive
Nc1c[n+](N2CCOCC2)no1,Potency,[4],> 46 µM
same,Potency,[6],> 46 µM
same,outcome,[7],inactive
CC(=O)OC/C=C(C)/C=C/C=C(C)/C=C/C1=C(C)CCCC1(C)C,Potency,[8],> 92 µM
same,Potency,[9],63.9 µM (active)
same,Potency,[10],> 92 µM
same,Potency,[11],> 92 µM
same,outcome,[7],inactive
same,Potency,[13],inactive
same,"activity change, negative = cytotoxicity",[14],-114% (active)
same,Potency,[19],inactive
same,"viability change, negative = cytotoxic",[16],-99.5% (active)
same,Potency,[18],inactive
Brc1ccccc1-c1ccccc1,Potency,[8],> 92 µM
same,Potency,[9],> 92 µM
same,Potency,[10],> 92 µM
same,Potency,[11],> 92 µM
same,Potency,[12],> 92 µM
same,outcome,[7],inactive
same,Potency,[13],inactive
same,"activity change, negative = cytotoxicity",[14],3.13%
same,Potency,[19],inactive
same,Potency,[15],inactive
same,Potency,[16],inactive
same,Potency,[17],inactive
same,Potency,[18],inactive
OCc1c[nH]c2ccccc12,Potency,[8],> 92 µM
same,Potency,[9],> 92 µM
same,Potency,[10],> 92 µM
same,Potency,[11],> 92 µM
same,Potency,[12],> 92 µM
same,outcome,[7],inactive
same,Potency,[13],inactive
same,"activity change, negative = cytotoxicity",[14],0.242%
same,Potency,[19],inactive
same,Potency,[15],inactive
same,Potency,[16],inactive
same,Potency,[18],inactive
Nc1ccc(O)cc1,Potency,[8],62.8 µM (active)
same,Potency,[9],38.6 µM (active)
same,Potency,[10],47.3 µM (active)
same,Potency,[12],43 µM (active)
same,outcome,[7],inactive
same,Potency,[13],31.6 µM (active)
same,"activity change, negative = cytotoxicity",[14],-133% (active)
same,Potency,[19],31.6 µM (active)
same,Potency,[15],39.8 µM (active)
same,Potency,[16],25.1 µM (active)
same,Potency,[17],25.1 µM (active)
same,Potency,[18],31.6 µM (active)
